Bioassay records deposited in PubChem BioAssay by National Center for Advancing Translational Sciences (NCATS).
Only some compounds are listed: those with a hit (about 5.9% of all), similar ones and a draw of the others.
KB-3-1 cytotox: kills parental KB-3-1 adenocarcinoma cells. KB-3-1 viability, CellTiter-Glo ATP luminescence, 72 h. hit rate 1.4% among 400,000. Potency, µM (titrated, usually from 46.1 µM), most hits filed as cytotoxic; note: % is set by controls: 0 for no effect and ±100 for the full control effect; nearly all actives have a fitted effect of over 60% in size
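Cytotoxicity in the drug-sensitive parental line KB-3-1 was scored as loss of CellTiter-Glo luminescence following 72 h incubation with compound. Values come from curve fitting of normalized concentration-response data.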
ATXN viability: reduces viability in counter-screen for ATXN expression inhibitors; Potency, µM (doses to about 56.7 µM), usual class: cytotoxic; AID 651635; S2 cells (HEK-293 line with an ATXN2-luciferase reporter) viability, CellTiter-Fluor protease fluorescence, 24 h; hit rate 0.49% among 400,000; note: nearly all actives have a fitted effect of over 40% in size
TGFb SMAD3 inh: inhibitors of TGF-b signaling. HepG2 CAGA-GFP TGF-b/SMAD3 reporter, GFP fluorescence, 18 h; TGF-beta stimulated, 500 pg/mL final. Potency, µM (top dose mostly 46.1 µM), for the others: top-dose activity, negative = inhibition, usual class: inhibitors. AID 588855. hit rate 1.2% among 410,000; note: % is set by controls: 0 for no effect and ±100 for the full control effect; nearly all actives have a fitted effect of over 65% in size
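Per well, imaged GFP fluorescence of HEPG2 CAGA-GFP cells gives the signal; cells get compound, then TGF-beta (500 pg/mL final), 18 h at 37 degrees C; %Activity versus -TGF-beta and +DMSO controls.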
ATXN2 expr inh: ATXN2 expression inhibition; HEK-293 ATXN2-luciferase reporter, luminescence, 24 h; Potency, µM (series often up to 57 µM), for the others: at the top dose activity change, negative = inhibition, most hits filed as inhibitors; hit rate 0.72% among 360,000; note: % is set by controls: 0 for no effect and ±100 for the full control effect; nearly all actives have a fitted effect of over 55% in size
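ATXN2-luciferase reporter cells (luciferase flanked by upstream and downstream ATXN2 gene portions) were treated 24 h at 37 °C with compounds at up to 57 uM. SteadyGlo luminescence gave expression; GF-AFC fluorescence gave viability.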
HepG2 tox: kills HepG2 cells in TGF-b inhibitor counter-screen. HepG2 CAGA-GFP viability, ATP luminescence, 18 h. Potency, µM (top dose mostly 46.1 µM), for inactives: top-dose activity change, negative = cytotoxicity, most hits filed as cytotoxic. hit rate 0.76% among 410,000
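CellTiter-Glo luminescence gave cytotoxicity after 18 hours at 37 degrees C. The cells were HepG2 CAGA-GFP in 1% FBS DMEM, stimulated with 500 pg/mL TGF-beta after compound addition. %Activity was normalised to no-cell wells (complete cell-killing) and DMSO (no toxicity), and curves were fitted and classified.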
KB-V1 cytotox: kills drug-selected multidrug resistant KB-V1 cells. Potency, µM (top dose mostly 46.1 µM), usual class: cytotoxic. KB-V1 MDR cells viability, CellTiter-Glo, 72 h. hit rate 3.4% among 400,000; note: % is set by controls: 0 for no effect and ±100 for the full control effect; nearly all actives have a fitted effect of over 60% in size
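Cytotoxicity toward P-gp-expressing KB-V1 cells was determined as loss of CellTiter-Glo luminescence after 72 h at 37 degrees C. Compounds were tested in quantitative HTS format across a concentration range, with curves fitted to normalized data.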
Numbers without * were called inactive; ! = repeats disagree. Calls come from the whole dose curve; as a rule, active = well fitted curve in the direction sought with a large enough effect; inconclusive = small, poorly fitted or top-dose-only effect, or another doubt; inactive = no such curve, though single readings can be large; an effect the other way counts as inactive or inconclusive. Potency is the fitted concentration of half-maximal effect.

`COc1cccc(OC)c1C(=O)NCCc1csc(-c2ccc(Cl)cc2)n1` gave KB-3-1 cytotox inactive, ATXN viability inconclusive, TGFb SMAD3 inh inconclusive, ATXN2 expr inh inconclusive, HepG2 tox -33% and KB-V1 cytotox inactive.
CCCCNC(=O)C[C@@H]1C[C@@]2(C(=O)OCC)CCCC=C2N(Cc2ccc(Cl)cc2Cl)C1=O was read as KB-3-1 cytotox inconclusive, ATXN viability inconclusive, ATXN2 expr inh inconclusive and KB-V1 cytotox 9.2µM*.
Cc1ccc(SCCNC(=O)c2ccc(C)c([N+](=O)[O-])c2)cc1 was read as KB-3-1 cytotox inactive, ATXN viability inactive, TGFb SMAD3 inh 8%, ATXN2 expr inh 10%, HepG2 tox 0% and KB-V1 cytotox 23µM*.
Screening CCCn1nnnc1NCc1ccc(OC)cc1OC returned KB-3-1 cytotox inactive, ATXN viability inactive, TGFb SMAD3 inh 15%, ATXN2 expr inh 11%, HepG2 tox -1% and KB-V1 cytotox inactive.
For CC(=O)CC/C=C(\C)CC/C=C(\C)CC/C=C(\C)CCC=C(C)C the results were ATXN viability inactive and ATXN2 expr inh 7%.
Screening O=C(NCc1ccc(Cl)cc1)c1ccccc1CCc1ccccc1 returned KB-3-1 cytotox inactive, ATXN viability inconclusive, TGFb SMAD3 inh 0%, ATXN2 expr inh -7%, HepG2 tox 3% and KB-V1 cytotox 21µM*.
`Cc1nc(NCCc2ccc(S(N)(=O)=O)cc2)c2c3c(sc2n1)CCC3` gave KB-3-1 cytotox inactive, ATXN viability inactive, TGFb SMAD3 inh -22%, ATXN2 expr inh -15%, HepG2 tox -35% and KB-V1 cytotox inconclusive.
Screening COc1ccc(-c2nnn(CC(=O)N(C3CCCCC3)C(C)C(=O)NC3CCCC3)n2)cc1OC (centres undefined) returned KB-3-1 cytotox inactive, ATXN viability inconclusive, TGFb SMAD3 inh 1%, ATXN2 expr inh -14%, HepG2 tox -4% and KB-V1 cytotox 2.6µM*.
For Cc1c(C(=O)NCc2ccc([N+](=O)[O-])cc2)sc(=O)n1Cc1ccc2c(c1)OCO2 the results were KB-3-1 cytotox inactive, ATXN viability inactive, TGFb SMAD3 inh -9%, ATXN2 expr inh 2%, HepG2 tox -3% and KB-V1 cytotox 15µM*.
CC(C)CNS(=O)(=O)c1ccc(CCC(=O)Nc2cc(Cl)ccc2Oc2ccccc2)cc1 was read as KB-3-1 cytotox inconclusive, ATXN viability inactive, TGFb SMAD3 inh -2%, ATXN2 expr inh -32%, HepG2 tox -19% and KB-V1 cytotox inactive.
CC(C)NC(=O)Cn1c(SCC(=O)N2CCc3ccccc3C2)nc2ccccc21 was read as KB-3-1 cytotox inactive, ATXN viability inactive, TGFb SMAD3 inh 12%, ATXN2 expr inh 29%, HepG2 tox 6% and KB-V1 cytotox 12µM*.
For CCCn1c(=O)c2c(C(=O)OCC)cc(-c3ccco3)nc2n(CCC)c1=O the results were KB-3-1 cytotox inactive, ATXN viability inactive, TGFb SMAD3 inh -1%, ATXN2 expr inh -6%, HepG2 tox -10% and KB-V1 cytotox 18µM*.
`COc1ccc(C2NC(=S)NC(C)=C2C(=O)c2ccccc2)cc1OC` (centres undefined) gave KB-3-1 cytotox inconclusive, ATXN viability inactive, TGFb SMAD3 inh -2%, ATXN2 expr inh -7%, HepG2 tox 8% and KB-V1 cytotox 13µM*.
c1ccc(N2CCN(c3nc(-c4ccccn4)nc4ccccc34)CC2)cc1 was read as KB-3-1 cytotox inconclusive, ATXN viability inconclusive, TGFb SMAD3 inh inconclusive, ATXN2 expr inh inconclusive, HepG2 tox -11% and KB-V1 cytotox inconclusive.
For Oc1ccc(C(=S)N2CCN(c3cccc(Cl)c3)CC2)cc1 the results were KB-3-1 cytotox inactive, ATXN viability inactive, TGFb SMAD3 inh inconclusive, ATXN2 expr inh -3%, HepG2 tox 3% and KB-V1 cytotox inactive.
Cc1ccc(CSCCNC(=O)c2cccc([N+](=O)[O-])c2)cc1 was read as KB-3-1 cytotox inactive, ATXN viability inactive, TGFb SMAD3 inh -4%, ATXN2 expr inh -7%, HepG2 tox -8% and KB-V1 cytotox 18µM*.
Screening Cc1ccc(N=C2NC(=O)/C(=C\c3ccco3)S2)cc1 returned KB-3-1 cytotox inactive, ATXN viability inconclusive, TGFb SMAD3 inh -8%, ATXN2 expr inh 34%, HepG2 tox 1% and KB-V1 cytotox inactive.
For O=C(CC1SC(=Nc2cccc3ccccc23)N(Cc2ccccn2)C1=O)Nc1ccccc1Br (centres undefined) the results were KB-3-1 cytotox inconclusive, ATXN viability inactive, TGFb SMAD3 inh -22%, ATXN2 expr inh -20%, HepG2 tox -40% and KB-V1 cytotox 16µM*.
For Cc1cccc(N2CCN(C(=O)c3ccc4nc(N5CCC(C)CC5)sc4c3)CC2)c1C the results were KB-3-1 cytotox inconclusive, ATXN viability inactive, TGFb SMAD3 inh -13%, ATXN2 expr inh 42%, HepG2 tox -27% and KB-V1 cytotox inconclusive.
O=C(CCCl)Nc1nc2c(s1)CCc1ccccc1-2 was read as KB-3-1 cytotox inconclusive, ATXN viability inconclusive, TGFb SMAD3 inh inconclusive, ATXN2 expr inh inconclusive, HepG2 tox 10µM* and KB-V1 cytotox inactive.
CCn1c(NC(=S)Nc2ccccc2)nc2ccccc21 was read as KB-3-1 cytotox inactive, ATXN viability inactive, TGFb SMAD3 inh 0%, ATXN2 expr inh 20%, HepG2 tox 19% and KB-V1 cytotox inactive.
For Cc1oc(-c2cccc(NC(=O)c3ccccn3)c2)nc1CNC(=O)c1cc(F)c(F)cc1F the results were ATXN viability inactive.
Cc1ccc(N2CC(NC(=O)C3CCCC3)CC2=O)cc1C (centres undefined) was read as TGFb SMAD3 inh -22% and HepG2 tox -21%.
`COC(=O)CN1C(=O)C(C)(C)c2cc(S(=O)(=O)NCc3ccc(Cl)cc3)ccc21` gave KB-3-1 cytotox inactive, ATXN viability inactive, TGFb SMAD3 inh -1%, ATXN2 expr inh 6%, HepG2 tox 5% and KB-V1 cytotox inactive.
`CCSc1nnc(NC(=O)CSc2nccn2-c2cc(C)cc(C)c2)s1` gave KB-3-1 cytotox inactive, ATXN viability inconclusive, TGFb SMAD3 inh 14%, ATXN2 expr inh 5%, HepG2 tox -7% and KB-V1 cytotox inactive.
For CCC(=O)N1CCc2cc(Br)cc(S(=O)(=O)N3CCCC(C(=O)NCc4cccc(OC)c4)C3)c21 (centres undefined) the results were KB-3-1 cytotox inactive, ATXN viability inactive, TGFb SMAD3 inh inconclusive, ATXN2 expr inh -11%, HepG2 tox -41% and KB-V1 cytotox inactive.
